This test concerns MDA-MB-468 breast. The experiment in a line: NCI-60 one-dose screen, 48 h (100 = growth as untreated, 0 = no growth, -100 = all killed). The settings on record: 10 µM unless noted.

Compounds without any hit were thinned out: in the full panel of roughly 83,000, 20% have a hit.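 The test compound was applied at a single concentration to cells in 96-well plates for 48 hours, and percent growth was recorded.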 A number with no mark means an inactive call. Activity calls are given as the source filed them. How the source made its calls: active means growth percent below 10; inactive means the rest.

As for `CCn1cc(-c2ccnc3[nH]c(-c4cccc(CN(C)C)c4)cc23)c(-c2ccc(NC(=O)N(C)C)cc2)n1`, the growth is 56.5%. To `O=C1OC(c2ccccc2)=N/C1=C\c1ccccc1` belongs 92.4%; to `Cn1ccnc1C(=O)/C=C/c1ccc(C(=O)Nc2nc3ccccc3[nH]2)cc1`, -3.55% (active); to `COc1cc(-c2nc(-c3ccccc3)[nH]c2-c2ccnc(NCCCNS(=O)(=O)c3cccc(F)c3)n2)ccc1F`, 85.1%. Then `O=C1c2cc(Br)ccc2-n2c1nc1cc(Br)ccc1c2=O`, with 76.6%.

As for `O=C(NCc1cccnc1)/C(=C\c1ccc(Br)cc1)S(=O)(=O)c1ccccc1`, the growth was -58.9% (active). As for `COc1ccc(/C=C/C(=O)c2ccc(O)c(CN3CCN(c4cc5c(cc4F)c(=O)c(C(=O)O)cn5C4CC4)CC3)c2)cc1`, the growth is 3.04% (active). Take `CC1=NOCC(=O)N1`: the growth is 95.9%. With `Nc1nccc2c1ccn2-c1ccc(NC(=O)Nc2cccc(C(F)(F)F)c2)cc1`, the growth was 72.8%. As for `COCCNC(C(=O)c1ccccc1)c1ccccc1` (centres undefined), the growth is 90.8%. On to `COC(=O)Nc1nc2ccc(C(=O)c3ccccc3)cc2[nH]1`, for which the growth was -13.7% (active). On to `COc1ccc(C(=O)Cn2cnc3c(Nc4cc(C(=O)Nc5ccc(N6CCN(CCO)CC6)cc5)ccc4C)ncnc32)cc1`, for which the growth was 114%. For the compound `C=C1c2c(C)nn(-c3ccc(O)cc3)c2N(C)C23C[C@@H]1C1(C)c4c(C)nn(-c5ccc(O)cc5)c4N(C)C(C)(C[C@H]12)C3` (some centres undefined), the growth is -5.71% (active). To `CCN(CC)CCOC(=O)Nc1c(C(C)C)cccc1C(C)C` belongs 97.3%.

The values above are taken from PubChem BioAssay (NCI).
